In PubChem BioAssay (EPA / NIEHS) one finds outcome data, which are given here for 40 molecules.

SMILES strings stand for the structures. Records with an inconclusive call do not appear. The source made the active and inactive calls. Rule for the calls: active = hit-call score of the fitted dose curve at least 0.9, where 1 is the maximum; inconclusive = response in the unintended direction; inactive = score below 0.9.

Sequence of Steroid hormone receptor ERR1 (Homo sapiens) (P11474 whole entry, looked up): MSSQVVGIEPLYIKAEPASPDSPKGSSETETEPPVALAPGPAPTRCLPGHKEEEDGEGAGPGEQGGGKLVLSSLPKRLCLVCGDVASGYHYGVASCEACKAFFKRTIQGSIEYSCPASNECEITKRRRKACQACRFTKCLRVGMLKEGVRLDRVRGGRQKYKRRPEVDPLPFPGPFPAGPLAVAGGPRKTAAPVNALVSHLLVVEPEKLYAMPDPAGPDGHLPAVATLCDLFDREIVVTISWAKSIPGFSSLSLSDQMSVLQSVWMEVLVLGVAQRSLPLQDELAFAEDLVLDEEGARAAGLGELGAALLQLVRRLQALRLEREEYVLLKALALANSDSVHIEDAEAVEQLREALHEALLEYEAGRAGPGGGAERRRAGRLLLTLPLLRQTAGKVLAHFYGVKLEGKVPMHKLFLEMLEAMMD

The test addresses Steroid hormone receptor ERR1 (Homo sapiens) (UniProt P11474). Kind of test: ATG_ERRa_TRANS: Attagene TRANS-FACTORIAL HepG2 Assay for human Estrogen-Related Receptor alpha (ERRa) (AID 2282971). The following applies: HepG2 Attagene TRANS reporter, ERRa transactivation. As for the experimental part: ATG_TRANS is a cell-based, multiplexed-readout assay that uses HepG2, a human liver cell line, with measurements taken at 24 hours after chemical dosing in a 24-well plate.ATG_ERRa_TRANS is one of 30 assay component(s) measured or calculated from the ATG_TRANS assay. It is designed to make measurements of mRNA induction, a form of inducible reporter, as detected with fluorescence intensity signals by Reverse transcription polymerase chain reaction (RT-PCR) and Capillary electrophoresis technology.Data from the assay component ATG_ERRa_TRANS was analyzed into 1 assay endpoint. This assay endpoint, ATG_ERRa_TRANS, was analyzed in the positive analysis fitting direction relative to DMSO as the negative control and baseline of activity. Using a type of inducible reporter, measures of mRNA for gain-of-signal activity can be used to understand the reporter gene at the transcription factor-level as they relate to the gene ESRRA. Furthermore, this assay endpoint can be referred to as a primary readout, because this assay has produced multiple assay endpoints where this one serves a reporter gene function. To generalize the intended target to other relatable targets, this assay endpoint is annotated to the nuclear receptor intended target family, where the subfamily is steroidal.
Human liver HepG2 cells are transiently transfected with multiple reporter transcription units (MRTUs) in 6-well plates using FuGene 6 reagent (Roche; 3 ml FuGene/1 mg DNA). The MRTU constructs are regulated by a cis-regulating element (promoter). […] A major difference between the CIS and TRANS system is that in CIS activities of endogenous TFs are measured, whereas the TRANS assay evaluates changes in activities of exogenous, chimeric NR-Gal4 proteins. […] At the end of 24 hour incubation, total RNA was isolated using TriZol reagent (Invitrogen). The isolated RNA is then reverse-transcribed using oligo(dT) primer and Mo-MLV reverse transcriptase (Invitrogen) with DNAse I (Ambion) treatment for 30 min. The one-tenth of the produced cDNA was amplified by PCR using Taq DNA polymerase (Invitrogen) and two reporter sequence-specific primers. The PCR products were fluorescently labeled by primer extension with 6-arboxyfluorescein (6-FAM) 5'-labeled reporter sequence-specific primer (2 min at 95 C, 20 s at 68 C and 10 min at 72 C) and these products were digested with 5U of HpaI (New England Biolabs) for 2h at 37 C. The fragments were purified using Qiaquick PCR columns (Qiagen), analyzed on an ABI 3130xL genetic analyzer (Applied Biosystems) with peak positions identified by using a set of X-rhodamine (ROX)-labeled MapMarker1000 molecular weight standards (BioVentures). The raw capillary electrophoresis data was processed using Attagraph software (Attagene).
Turning to `O=C(Cl)C(F)(F)C(F)(F)C(F)(F)C(F)(F)C(F)(F)C(F)(F)C(F)(F)C(F)(F)F`, the result was inactive.
Under `Oc1ccc(Nc2ccccc2)cc1` stands “inactive”; under `C=C(C)C(=O)OCC(F)(F)C(F)(F)C(F)(F)F`, “inactive”.
For `CCCCCCCOC(=O)c1ccccc1C(=O)OCCCCCCC`, the call was inactive.
For the molecule `CC(C)c1ccccc1N`, the molecule was classed as inactive.
Turning to `CC/C=C\CCOC(=O)c1ccccc1`, the outcome was inactive.
As for `FC(F)(F)C(F)(F)C(F)(F)C(F)(F)C(F)(F)C(F)(F)CCS`, the molecule was classed as inactive.
With `C=CC(F)(F)C(F)(F)C(F)(F)C(F)(F)C(F)(F)C(F)(F)C(F)(F)C(F)(F)F`, the molecule was classed as inactive.
The same measure for `O=C(O)C(F)(F)C(F)(F)C(F)(F)C(F)(F)C(F)(F)C(F)(F)C(F)(F)C(F)(F)C(F)(F)C(F)(F)C(F)(F)C(F)(F)C(F)(F)F`: “inactive”; for `FC(F)(F)C(F)(F)C(F)(F)C(F)(F)C(F)(F)C(F)(F)C(F)(F)C(F)(F)F`: “inactive”.
Turning to `OCCCC(F)(F)C(F)(F)C(F)(F)F`, the outcome was inactive.
Regarding `CC(=O)Nc1ccc(N=Nc2cc(C)ccc2O)cc1`, the call was inactive.
Take `O=C(O)C=C(C(F)(F)F)C(F)(F)F`: the molecule was classed as inactive.
For `CCN(Cc1cccc(S(=O)(=O)O)c1)c1ccc(C(=C2C=CC(=[N+](CC)Cc3cccc(S(=O)(=O)O)c3)C=C2)c2ccc(O)cc2S(=O)(=O)[O-])cc1`, the molecule was called inactive.
The same measure for `O[Si](c1ccccc1)(c1ccccc1)c1ccccc1`: “inactive”.
Under `FC(F)(F)C(F)(F)C(F)(F)N(C(F)(F)C(F)(F)C(F)(F)F)C(F)(F)C(F)(F)C(F)(F)F` stands “inactive”; under `c1ccc(B(c2ccccc2)c2ccccc2)cc1`, “inactive”; under `[Co]`, “inactive”.
With `CC(C)(C)C(=O)CC(=O)C(F)(F)C(F)(F)C(F)(F)F`, the molecule was classed as inactive.
As for `CCCCOc1ccc(N)cc1`, the molecule was classed as inactive.
The same measure for `O=P(O)(O)OCCC(F)(F)C(F)(F)C(F)(F)C(F)(F)C(F)(F)C(F)(F)F`: “inactive”.
In the case of `OCC(F)(F)C(F)(F)C(F)(F)C(F)F`, the result was inactive.
The same measure for `CCc1c(Br)c(Br)c(Br)c(Br)c1Br`: “inactive”.
For `Nc1ccc(Oc2cccc(Oc3ccc(N)cc3)c2)cc1`, the call was inactive.
With `Nc1ccc(S(=O)(=O)Nc2nccs2)cc1`, the result was inactive.
For the molecule `C=C(C)C(=O)OCC(F)(F)C(F)(F)C(F)(F)C(F)(F)C(F)(F)C(F)(F)C(F)(F)F`, the result was inactive.
In the case of `CS(C)(=O)=O`, the molecule was called inactive.
As to `COC(OC(C)=O)c1ccccc1` (stereo not given), the molecule was classed as inactive.
`O=C(O)C(F)(F)C(F)(F)C(F)(F)F`: the molecule was classed as inactive.
Under `OCCCC(F)(F)C(F)(F)C(F)(F)C(F)(F)C(F)(F)C(F)(F)C(F)(F)F` stands “inactive”; under `CCCCCC=O`, “inactive”.
The same measure for `C#C[C@]1(O)CC[C@H]2[C@@H]3CCc4cc(OC)ccc4[C@H]3CC[C@@]21C`: “inactive”.
Under `NC(=O)C(F)(F)C(F)(F)C(F)(F)C(F)(F)F` stands “inactive”; under `FC(F)(F)C(F)(F)C(F)(F)C(F)(F)C(F)(F)C(F)(F)CC1CO1` (stereo not given), “inactive”.
For `CCCCCCC(C)OC(=O)CCCCC(=O)OC(C)CCCCCC` (stereo not given), the outcome was inactive.
For the molecule `OCC(F)(F)C(F)(F)C(F)(F)F`, the molecule was classed as inactive.
Turning to `CC/C=C\CCOC(C)=O`, the molecule was called inactive.
Under `O=C(O)C(F)(F)C(F)(F)C(F)(F)C(F)(F)F` stands “inactive”; under `O=S(=O)(OCCOC(F)(F)F)C(F)(F)F`, “inactive”; under `FC(F)(F)C(F)(F)C(F)(F)C(F)(F)C(F)(F)C(F)(F)C(F)(F)I`, “inactive”.
